Results as given in PubChem BioAssay (NCATS).
“And” between values parts separate entries of the source, which are not always exact repeats. Equal values may be shown once. Records with an inconclusive call do not appear. Entries that show only a call come without a potency. The source made the active and inactive calls. Calls follow the shape of the dose curve; as a rule, active = well fitted inhibition curve with a large enough effect; inconclusive = small, poorly fitted or top-dose-only effect; inactive = flat fitted curve, though single readings scatter.

Assay: P-glycoprotein substrates identified in KB-8-5-11 adenocarcinoma cell line, qHTS therapeutic library screen (AID 1346987); also: nearly all actives have a fitted effect of over 65% in size
Details: KB-8-5-11 (P-gp overexpressing) viability, CellTiter-Glo, 72 h; series mostly up to 44.5 µM
Source text: The ATP-binding cassette transporters P-glycoprotein (P-gp) is known to limit brain penetration of many chemotherapy drugs. […] As such, we developed a high-throughput screen (HTS) to identify substrates of P-gp from a series of chemical libraries including the National Center for Advancing Translational Sciences Pharmaceutical Collection NPC, 2,816 compounds), testing a total of 10,804 compounds, most of which have known mechanisms of action. We used the CellTiter-Glo viability assay to test library compounds against the parental KB-3-1 human cervical adenocarcinoma cell line and the colchicine-selected sub-line KB-8-5-11 that over-expresses P-gp. KB-8-5-11 cells were also tested in the presence of a P-gp inhibitor (tariquidar) to assess reversability of transporter-mediated resistance. Of the tested compounds, a total of 90 P-gp substrates were identified including 55 newly identified P-gp substrates. Substrates were confirmed using an orthogonal killing assay against HEK-293 cells transfected with P-gp. As exemplars, we confirmed that […] (cyclin-dependent kinase inhibitor); AT9283, (Janus kinase 2/3 inhibitor); ispinesib (kinesin spindle protein inhibitor); gedatolisib (PKI-587, phosphoinositide 3-kinase/mammalian target of rampamycin inhibitor); GSK-690693 (AKT inhibitor); and KW-2478 (heat shock protein 90 inhibitor) were substrates , and direct ATPase stimulation was assessed. ABCG2 was also found to confer high levels of resistance to AT9283, GSK-690693 and gedatolisib, while ispinesib, AT7519 and KW-2478 were weaker substrates.
The HeLa derivative cell line, KB-3-1, and its colchicine-selected, P-gp-overexpressing subline, KB-8-5-11 were maintained in DMEM with 10% FCS and Pen/Strep with glutamine at 37 degree C in 5% CO2. For KB-8-5-11 cells, colchicine was added to the medium at a concentration of 100 ng/mL. HEK-293 cells transfected with empty vector (pcDNA) or vector containing human ABCB1 (MDR-19) or ABCG2 (R-5) have been described previously (Robey, Lin, Qiu, Chan & Bates, 2011) and were maintained in EMEM supplemented with 10% FCS, Pen/Strep and glutamine with 2 mg/ml G418 to select for the expression of the transporter. Cultures were confirmed to be free of mycoplasma infection using the MycoAlert Mycoplasma Detection Kit (Lonza, Walkersville, MD). For the screen, assay medium was identical to culture medium except for KB-8-5-11 where colchicine was excluded from the medium.
All cell lines were plated into 1536-well plates at 500 cells/well in 5 uL media. Compounds were then pinned in dose-response using a 1536-head pin tool (Kalypsis, San Diego, CA) and plates were incubated at 37 degree C in 5% CO2 for an additional 72 h. CellTiter-Glo reagent (Promega) was dispensed into the wells, incubated for 5 min and luminescence was read on a ViewLux instrument (Perkin-Elmer). Cytotoxic compounds were defined as those that yielded a curve class of -1.1, -1.2, -2.1, -2.2, -2.3, or -2.4, a maximum response of >50% and an AC50 of < 10 uM. Cherry-picked hits from screening analysis were tested with both the KB pair of cell lines, and the pcDNA (empty vector control) and MDR-19 (P-gp overexpressing) pair were tested, in the absence and presence of tariquidar.
Potency is read from the fitted curve at half-maximal effect.

Structure (SMILES) | Potency
O=C(O)c1ccccc1Nc1cc(Cl)ccc1C(=O)O | inactive
O=C(Oc1ccccc1)c1cccc(C(=O)Oc2ccccc2)c1 | inactive
CN(CC1(C)CCCO1)S(=O)(=O)c1ccc(Cl)c(S(N)(=O)=O)c1 (stereo not given) | inactive
COc1cc(NS(=O)(=O)c2ccc(N)cc2)nc(C)n1 | inactive
CCCCC(O)/C=C(C)/C=C/C=C/C(=O)N1CCCC1=O (stereo not given) | inactive
CC1CN(c2cc3c(cc2F)c(=O)c(C(=O)O)cn3-c2ccc(F)cc2F)CCN1 (stereo not given) | inactive
CC(=O)[C@H]1CC[C@H]2[C@@H]3C=CC4=CC(=O)CC[C@@]4(C)[C@@H]3CC[C@]12C | inactive
Cn1cnc2c(NCc3ccccc3)nc(NCCO)nc21 | inactive
O=C(OCC(COC(=O)c1cccnc1)(COC(=O)c1cccnc1)COC(=O)c1cccnc1)c1cccnc1 | inactive
CC(=O)N(CC(O)CO)c1c(I)c(C(=O)NCCO)c(I)c(C(=O)NCC(O)CO)c1I (stereo not given) | inactive
O=C(Oc1ccccc1)c1ccccc1O | inactive
CC(C)=CCNc1ncnc2c1ncn2[C@@H]1O[C@H](CO)[C@@H](O)[C@H]1O | 5.8 µM (active)
O=C(O)/C=C(\CC(=O)O)C(=O)O | inactive
O=C1NC2CCCCN2C12CCN(CCCN1c3ccccc3CCc3ccc(Cl)cc31)CC2 (stereo not given) | 16.4 µM (active)
Brc1ccccc1-c1ccccc1 | inactive
C[C@H]1NCc2cc(-c3ccc4c(=O)c(C(=O)O)cn(C5CC5)c4c3OC(F)F)ccc21 | inactive
CSc1ccc(/C=C2/C(C)=C(CC(=O)O)c3cc(F)ccc32)cc1 | inactive
O=S(=O)(O)c1ccc2nc(-c3ccccc3)[nH]c2c1 | inactive
CCCCCCCCCCCCCCCC[N+](C)(C)Cc1ccccc1 | inactive
O=C1NC(c2cccc([N+](=O)[O-])c2)=CCN1c1ccccc1O | inactive

Structure (SMILES) | Potency
Cc1ccccc1C(=O)N1CC/C(=N\OS(=O)(=O)O)c2ccc(Cl)cc21 | inactive
O=[N+]([O-])c1nccn1CO[C@@H](CO)[C@H](O)CO | inactive
C[N+]1(C)CCC(OC(=O)C(O)(c2ccccc2)C2CCCC2)C1 (stereo not given) | inactive
O=C(O)c1[nH]n(-c2ccc(S(=O)(=O)O)cc2)c(=O)c1N=Nc1ccc(S(=O)(=O)O)cc1 | inactive
CCCC(=O)O[C@]1(C(=O)COC(=O)CC)CC[C@H]2[C@@H]3CCC4=CC(=O)CC[C@]4(C)[C@H]3[C@@H](O)C[C@@]21C | inactive
CN(C)C(=O)CNC(=O)Cc1ccccc1 | inactive
C[N+]1(CC2COC(c3ccccc3)(c3ccccc3)O2)CCCCC1 (stereo not given) | inactive
CCO[C@H](Cc1ccc(OCCc2ccc(OS(C)(=O)=O)cc2)cc1)C(=O)O | inactive
CCCCC/C=C\C/C=C\CCCCCCCC(=O)NC(C)c1ccccc1 (stereo not given) | inactive
Cn1cc(S(C)=O)c(=O)c2ccc(F)cc21 (stereo not given) | inactive
CC1(C)S[C@@H]2[C@H](NC(=O)C(c3ccccc3)S(=O)(=O)O)C(=O)N2[C@H]1C(=O)O (stereo not given in full) | inactive
O=C(NN1CCCC1)NS(=O)(=O)c1ccc(Cl)cc1 | inactive
CCOC(=O)Cn1cccc1-c1nc(-c2ccc(OC)cc2)c(-c2ccc(OC)cc2)s1 | inactive
CCOC(=O)c1ccc(OCCN2C[C@H](O)[C@@H](O)[C@H](O)[C@H]2CO)cc1 | inactive
CC(=O)OCC(=O)[C@@]1(O)[C@H](OC(C)=O)C[C@H]2[C@@H]3CCC4=CC(=O)C=C[C@]4(C)[C@@]3(F)[C@@H](O)C[C@@]21C | inactive
O=C(OCC1(COC(=O)c2cccnc2)CCCC(COC(=O)c2cccnc2)(COC(=O)c2cccnc2)C1O)c1cccnc1 | inactive
O=C(O)Cc1ccccc1Oc1ccc(Cl)cc1Cl | inactive
CCN1CCN(C(=O)N[C@@H](C(=O)N[C@@H]2C(=O)N3[C@@H]2SC(C)(C)[C@H]3C(=O)O)c2ccccc2)C(=O)C1=O | inactive
CC(C)C(C)(C)C(C)(C)C(C)(C)S | inactive
O=C1NCCN1CCN1CCC(c2cn(-c3ccc(F)cc3)c3ccc(Cl)cc23)CC1 | 18.4 µM (active) and 20.6 µM (active)
